Source: PubChem BioAssay (Tox21)
Results filed as inconclusive are left out. The source made the active and inactive calls. Unless noted, calls follow the shape of the dose curve; as a rule, active = well fitted curve in the direction sought with a large enough effect in the repeat runs; inconclusive = weak or mixed curves; inactive = no such curve, though single readings can be large; an effect the other way counts as inactive or inconclusive.

Tests used:
[1] = qHTS assay to identify small molecule HDAC inhibitors (AID 1259364); conditions: HCT-116 HDAC-Glo I/II luminescence, 2 h; series mostly up to 92.4 µM;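 also: wild-type HCT-116 cells with endogenous class I/II HDAC activity; top concentration of the series differs between compounds; nearly all actives have a fitted effect of over 45% in size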
In short: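 Quantitative high-throughput format: overnight-seeded HCT-116 cells got compounds for 2 hr at 37C; HDAC-Glo I/II reagent added, 30 min RT, luminescence measured.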

[2] = qHTS assay to identify small molecule HDAC inhibitors - cell viability counter screen (AID 1259365); conditions: HCT-116 viability, CellTiter-Glo ATP luminescence, 2 h; series mostly up to 92.4 µM; also: nearly all actives have a fitted effect of over 50% in size
In short: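 HCT-116 (wild type), 1,500 cells/well, overnight 37C/5% CO2; compound in DMSO 2hr; CellTiter-Glo 30min RT; luminescence read.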

[3] = qHTS assay to identify small molecule agonists of the sonic hedgehog signaling (Shh) pathway - cell viability counter screen (AID 1259366); conditions: NIH/3T3 Gli1-Luc viability, CellTiter-Fluor, 24 h; series mostly up to 92.4 µM; also: nearly all actives have a fitted effect of over 50% in size; also: potency is read from the fitted curve at half-maximal effect
In short: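 CellTiter-Fluor fluorescence read-out, 1 hr at 37C, added after 23hr compound exposure. Cells: 3T3 Gli1-Luc, an NIH/3T3 clone with stably integrated Gli1-Luc reporter, plated 4hr before compound.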

[4] = qHTS assay to identify small molecule antagonists of the sonic hedgehog signaling (Shh) pathway - cell viability counter screen (AID 1259367); conditions: NIH/3T3 Gli1-Luc viability, CellTiter-Fluor, 24 h; series mostly up to 92.4 µM; also: nearly all actives have a fitted effect of over 55% in size; also: potency is read from the fitted curve at half-maximal effect
In short: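 Conditioned medium drove Shh signaling in 3T3 Gli1-Luc cells exposed to compounds at 37C and 5% CO2. Viability was determined from CellTiter-Fluor fluorescence, with reagent incubated 1 hr after 23 hr of treatment.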

[5] = qHTS assay to identify small molecule agonists of the sonic hedgehog signaling (Shh) pathway (AID 1259368; calls by dose curve;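 also: NIH/3T3-derived 3T3Gli1-Luc cells carrying a stable Gli1-driven firefly luciferase reporter; nearly all actives have a fitted effect of over 15% in size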); conditions: NIH/3T3 Gli1-Luc reporter, luciferase, 24 h; series mostly up to 92.4 µM
In short: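 Quantitative high-throughput format using a Gli1-driven firefly luciferase reporter line derived from NIH/3T3 cells. After a 24 hr compound treatment at 37 C and 5% CO2, luminescence reported Gli1 response element activity.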

[6] = qHTS assay to identify small molecule antagonists of the sonic hedgehog signaling (Shh) pathway (AID 1259369; calls by dose curve; also: nearly all actives have a fitted effect of over 45% in size; also: potency is read from the fitted curve at half-maximal effect); conditions: NIH/3T3 Gli1-Luc reporter, Shh antagonist, luminescence 24 h; series mostly up to 92.4 µM
In short: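 Stable Gli1-Luc reporter NIH/3T3 clone; quantitative HTS in stimulated mode with conditioned medium. Luminescence measured after 24hr compound treatment at 37 C.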

[7] = target: Estrogen receptor beta (Homo sapiens) (UniProt Q92731); assay: qHTS assay to identify small molecule agonists of the estrogen receptor beta (ER-beta) signaling pathway (AID 1259377; active = well fitted activation curve with a large enough effect in the signal ratio in the repeat runs, not every such curve was filed as active; the % refers to the signal ratio); conditions: ER-beta-UAS-bla HEK293T, beta-lactamase FRET ratio, 16 h; series mostly up to 92.4 µM
Chain of Estrogen receptor beta (Homo sapiens) (Q92731 whole entry, looked up): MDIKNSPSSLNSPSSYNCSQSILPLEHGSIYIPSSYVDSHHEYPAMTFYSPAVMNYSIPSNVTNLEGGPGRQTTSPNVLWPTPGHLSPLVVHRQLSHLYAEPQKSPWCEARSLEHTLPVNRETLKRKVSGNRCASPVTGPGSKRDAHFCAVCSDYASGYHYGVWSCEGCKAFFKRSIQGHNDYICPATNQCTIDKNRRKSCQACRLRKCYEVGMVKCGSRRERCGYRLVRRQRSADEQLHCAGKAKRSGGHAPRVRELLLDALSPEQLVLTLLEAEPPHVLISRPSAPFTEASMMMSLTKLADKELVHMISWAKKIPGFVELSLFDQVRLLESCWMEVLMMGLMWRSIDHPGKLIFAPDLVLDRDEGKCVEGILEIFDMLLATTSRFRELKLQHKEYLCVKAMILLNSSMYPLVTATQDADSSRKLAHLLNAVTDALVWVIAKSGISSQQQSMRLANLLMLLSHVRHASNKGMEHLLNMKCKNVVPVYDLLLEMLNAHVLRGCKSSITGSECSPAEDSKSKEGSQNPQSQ
In short: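 Beta-lactamase reporter readout: fluorescence of LiveBLAzer B/G FRET substrate after 2 h at room temperature, following 16 h compound treatment of ER-beta-UAS-bla HEK293T cells at 37C in 2% charcoal-stripped FBS medium.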

[8] = target: Estrogen receptor beta (Homo sapiens) (UniProt Q92731); assay: qHTS assay to identify small molecule antagonists of the estrogen receptor beta (ER-beta) signaling pathway (AID 1259378; active = well fitted inhibition curve with a large enough effect in the signal ratio in the repeat runs, not every such curve was filed as active; the % refers to the signal ratio); conditions: ER-beta-UAS-bla HEK293T, beta-lactamase FRET ratio, 16 h; series mostly up to 92.4 µM
In short: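 ER-beta-UAS-bla HEK293T (GripTite) cells in 2% charcoal-stripped FBS medium were preincubated 6 hr at 37C, dosed with compound, then stimulated with 1 nM E2 (final) for 16 hr; beta-lactamase reporter read by B/G FRET fluorescence after 2 hr substrate loading.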

[9] = qHTS assay to identify small molecule agonists of the androgen receptor (AR) signaling pathway in the presence of an antagonist - cell viability counter screen (AID 1259379); conditions: MDA-kb2 viability, CellTiter-Fluor, 16 h; series mostly up to 92.4 µM; also: nearly all actives have a fitted effect of over 25% in size; also: potency is read from the fitted curve at half-maximal effect;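 as to activity change, negative = cytotoxicity: MDA-kb2 human breast cancer cells carrying an MMTV luciferase reporter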
In short: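 Nilutamide-containing (3.0uM final) MDA-kb2 cultures, 3,000 cells/well, were treated with compounds across 15 concentrations. After 16 hr at 37C with no CO2, cell viability was determined by CellTiter-Fluor fluorescence in the luciferase assay wells.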

[10] = qHTS assay to identify small molecule phospholipidosis (PLD) inducers (AID 1259344; active = well fitted curve in the direction sought with a large enough effect; an effect the other way counts as inactive or inconclusive); conditions: HepG2 phospholipidosis, LipidTOX Red imaging, 24 h; series mostly up to 38.3 µM
In short: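 After 4 h attachment on collagen I, HepG2 cells were dosed with compound alongside LipidTOX Red, kept 24 h at 37 C, fixed, and imaged for lamellar phospholipid pits.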
% is scaled to controls: 0 for no effect and ±100 for the full control effect.

SC1CCCCC1
inactive: Potency [1] | Potency [2] | Potency [3] | Potency [4] | Potency [5] | Potency [6] | outcome [7] | Potency [8] | Potency [9]

CC(C)=CCC/C(C)=C/CC/C(C)=C/CC/C=C(\C)CC/C=C(\C)CCC=C(C)C
inactive: Potency [10]

CC(=O)N(C)C
inactive: Potency [1]

Cc1ncc(C[n+]2csc(CCO)c2C)c(N)n1
inactive: Potency [10]

O=C(O)C[C@H](O)C[C@H](O)/C=C/c1c(C2CC2)nc2ccccc2c1-c1ccc(F)cc1
inactive: Potency [10] | activity change, negative = inhibition [1] -0.0181% [at 19 µM] | viability change, negative = cytotoxic [3] -7.99% [at 19 µM] | viability change, negative = cytotoxic [4] -0.451% [at 19 µM] | activity change [5] -2.24% [at 18.9 µM, hits give high values] | activity change, negative = inhibition [6] -28% [at 19 µM] | activity change, negative = cytotoxicity [9] 0.182% [at 19 µM]

O=[N+]([O-])c1ccc(O)c2ncccc12
active: Potency [3] 1.88 µM | Potency [6] 0.531 µM | Potency [9] 11.9 µM
inactive: Potency [10] | outcome [7]

CCCOC(=O)c1ccc(O)cc1
inactive: Potency [10] | Potency [3] | Potency [4] | Potency [5] | Potency [9]
active: Potency [6] 2.43 µM

O=C(CCN1CCC(c2ccccc2)C1)c1ccc2c(c1)OCCO2 (centres undefined)
active: Potency [3] 33.5 µM | Potency [6] 18.8 µM
inactive: Potency [10] | Potency [1] | Potency [2] | outcome [7] | Potency [8]

CCCC(=O)c1cc(O)c(O)cc1O
active: Potency [3] 54.5 µM | Potency [6] 27.3 µM | Potency [9] 54.5 µM
inactive: PLD induction [10] -3.64% [at 3.15 µM] | Potency [1] | Potency [2]

CCCCCN=C(N)N/N=C/c1c[nH]c2ccc(OC)cc12
inactive: Potency [10] | Potency [1]
active: Potency [3] 8.41 µM | Potency [4] 13.3 µM | Potency [6] 1.68 µM | Potency [9] 13.3 µM

O=[N+]([O-])c1ccc(CO)cc1
inactive: Potency [1] | Potency [2] | Potency [3] | Potency [4] | Potency [5] | Potency [6] | outcome [7] | Potency [8] | Potency [9]

CN(C/C=C/c1ccccc1)Cc1cccc2ccccc12
inactive: Potency [10] | Potency [1] | Potency [3] | Potency [4] | Potency [5] | Potency [6] | outcome [7] | Potency [9]

CN1CC[C@H](c2c(O)cc(O)c3c(=O)cc(-c4ccccc4Cl)oc23)[C@H](O)C1
active: Potency [3] 0.376 µM | Potency [4] 0.298 µM | Potency [6] 0.0473 µM
inactive: Potency [10] | Potency [1] | Potency [2] | Potency [5] | outcome [7] | Potency [9]

CCCCCCCC/C=C\CCCCCCCC(=O)N(CCO)CCO
active: Potency [6] 15.3 µM
inactive: Potency [1] | Potency [2] | Potency [3] | Potency [4] | Potency [5]

c1ccc2c(c1)OCC(CN1CCCCC1)O2 (centres undefined)
inactive: Potency [10]

Nc1cc([N+](=O)[O-])ccc1Cl
inactive: Potency [1] | Potency [2] | Potency [3] | Potency [4] | Potency [5] | Potency [6] | outcome [7] | Potency [9]

O=C(NCc1ncc(C(F)(F)F)cc1Cl)c1c(Cl)cccc1Cl
active: Potency [9] 17.2 µM
inactive: Potency [1] | Potency [2] | Potency [3] | Potency [4] | Potency [5] | Potency [6] | outcome [7]

C/C(=C\c1ccc(C(=O)O)cc1)c1ccc2c(c1)C(C)(C)CCC2(C)C
inactive: Potency [1] | Potency [2] | Potency [3] | Potency [4] | Potency [5] | Potency [6] | outcome [7] | Potency [9]

CCCCCCCCCCCCCCCCC(C(=O)O)C(O)(CC(=O)O)C(=O)O (centres undefined)
inactive: Potency [10] | Potency [1] | Potency [3] | Potency [4] | Potency [5] | Potency [6] | outcome [7] | Potency [8] | Potency [9]

N=C(N)c1ccc(/C=C/c2ccc(C(=N)N)cc2O)cc1
inactive: Potency [10]

CCC(O)CO (centres undefined)
inactive: Potency [1] | Potency [2] | Potency [3] | Potency [4] | Potency [5] | Potency [6] | outcome [7] | Potency [8] | Potency [9]

NC(=O)C1CO1 (centres undefined)
inactive: Potency [1] | Potency [2] | Potency [3] | Potency [4] | Potency [5] | Potency [6] | outcome [7] | Potency [8] | Potency [9]

NC(=O)c1ccccc1Cl
inactive: Potency [1] | Potency [2] | Potency [3] | Potency [4] | Potency [5] | Potency [6] | outcome [7] | Potency [8] | Potency [9]

C=C1C(CCl)(CCl)C2(Cl)C(Cl)C(Cl)C1(Cl)C2(Cl)Cl (centres undefined)
inactive: Potency [10] | Potency [2] | Potency [4] | Potency [5]

O=c1[nH]cccc1O
inactive: Potency [1] | Potency [2] | Potency [3] | Potency [4] | Potency [5] | Potency [6] | outcome [7] | Potency [8] | Potency [9]

COc1ccc2ccccc2c1
inactive: Potency [1]

CC12CCC(C[N+](C)(CCC[N+](C)(C)C)C1)C2(C)C (centres undefined)
inactive: Potency [10]

CN1CCN(CCCN2c3ccccc3Sc3ccc(C(F)(F)F)cc32)CC1
inactive: Potency [1] | Potency [2] | Potency [4] | Potency [5]
active: Potency [3] 26.6 µM | Potency [6] 10.6 µM
